The panel holds about 83,000 compounds, 20% with a hit somewhere; the sample as a whole holds those more often.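 Single-dose data. Exposure time 48 hours. Values below 10 considered active.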 Unmarked numbers belong to inactive results. Calls of active or inactive are those of the source.
Tests used:
Assay in all cases: NCI-60 one-dose screen, 48 h (100 = growth as untreated, 0 = no growth, -100 = all killed)
Settings in all cases: 10 µM unless noted
SR leukemia = test system: SR leukemia
RPMI-8226 leukemia = test system: RPMI-8226 leukemia
OVCAR-8 ovarian = test system: OVCAR-8 ovarian
OVCAR-5 ovarian = test system: OVCAR-5 ovarian
OVCAR-4 ovarian = test system: OVCAR-4 ovarian
SK-OV-3 ovarian = test system: SK-OV-3 ovarian
OVCAR-3 ovarian = test system: OVCAR-3 ovarian
NCI/ADR-RES ovarian = test system: NCI/ADR-RES ovarian
T-47D breast = test system: T-47D breast
BT-549 breast = test system: BT-549 breast
MDA-MB-435 melanoma = test system: MDA-MB-435 melanoma
SW-620 colon = test system: SW-620 colon
MCF7 breast = test system: MCF7 breast
HCT-116 colon = test system: HCT-116 colon
HCC-2998 colon = test system: HCC-2998 colon
KM12 colon = test system: KM12 colon
IGROV1 ovarian = test system: IGROV1 ovarian
HS 578T breast = test system: HS 578T breast

| Structure (SMILES) | growth (SR leukemia) | growth (RPMI-8226 leukemia) | growth (OVCAR-8 ovarian) | growth (OVCAR-5 ovarian) | growth (OVCAR-4 ovarian) | growth (SK-OV-3 ovarian) | growth (OVCAR-3 ovarian) | growth (NCI/ADR-RES ovarian) | growth (T-47D breast) | growth (BT-549 breast) | growth (MDA-MB-435 melanoma) | growth (SW-620 colon) | growth (MCF7 breast) | growth (HCT-116 colon) | growth (HCC-2998 colon) | growth (KM12 colon) | growth (IGROV1 ovarian) | growth (HS 578T breast) |
| --- | --- | --- | --- | --- | --- | --- | --- | --- | --- | --- | --- | --- | --- | --- | --- | --- | --- | --- |
| CCCCN1c2nc3ccccc3cc2Sc2cc3ccccc3nc21 | 76.5% | 78.4% | 106% | 93.6% | 93.7% | 112% | 294% | 106% | 13.7% | 97.1% | 151% | 94.4% | 7.26% (active) | 95.1% | 86.5% | 68.3% |  |  |
| Cc1ccc(-c2cc(-c3ccccc3)n(-c3ccccc3)n2)cc1 | 72.3% | 83.8% | 105% | 95.8% | 85.3% | 105% | 103% | 101% | 74.6% | 101% | 89% | 99.9% | 97.5% | 29.9% | 99.1% | 106% |  |  |
| CN(C)c1ccc(-c2nc3ncc(Br)cc3o2)cc1 | 94.4% | 74% | 99.6% | 100% | 113% |  | 112% | 88.4% | 75.7% | 78.3% | 115% | 99.3% | 97.6% | 86.8% | 85% | 113% | 17% | 97.2% |
| COc1ccc2ncccc2c1Cc1c(OC)ccc2ncccc12 | 25.7% | 69.2% | 87.3% | 91.4% | 83.3% | 83.6% | 72.9% | 40.8% | 59.8% | 90.3% | 12.4% | 40.5% |  | 59.2% |  | 52.1% |  | 72.6% |
| O=C(NN1C(=O)c2cc(C(=O)O)c(C(=O)O)cc2C1=O)c1ccncc1 | 119% | 103% | 112% | 107% | 116% | 110% | 131% | 116% | 102% | 103% | 114% | 101% | 98.3% | 106% | 103% | 111% |  | 104% |
| COc1cc2c(cc1OC)C(=O)/C(=C/c1cccc(OCC(=O)c3ccccc3)c1)C2 | 42.2% | 43.3% | 76.8% | 105% | 86% | 117% | 118% | 50.2% | 55.2% |  | 110% | 74.6% | 60.7% | 64.6% | 111% | 170% |  | 77.2% |
| O=C(COc1cccc(/C=C2\Oc3ccc4ccccc4c3C2=O)c1)c1ccc(Cl)cc1 | 51.6% | 67.9% | 80% | 108% | 85.3% | 95.6% | 93.8% | 100% | 62.6% | 3.5% (active) | 96.1% | 36% | 63.9% | 41.7% | 87.5% | 96.5% |  |  |
| O=C(CNc1ccc2c(c1)C(=O)c1ccccc1C2=O)Nc1ccc2c(c1)C(=O)c1ccccc1C2=O | -8.94% (active) | -36.6% (active) | -25.3% (active) | -83.6% (active) | -26.4% (active) | -30.8% (active) | -99.8% (active) |  | -65.5% (active) | -80.4% (active) | -82.4% (active) | -89.9% (active) | -71.1% (active) | -90.2% (active) | -93.3% (active) |  |  | -1.05% (active) |
| Cc1ccc2nc(SCC(=O)Nc3ccc(-c4nc5ccccc5s4)c(Cl)c3)[nH]c2c1 | 97.2% | 109% | 110% | 108% | 112% | 105% | 111% | 107% | 99.2% |  | 111% | 111% | 90.6% | 101% |  | 115% |  | 110% |
| C=CCNC(=O)/C(=C/c1cccc([N+](=O)[O-])c1)NC(=O)c1ccccc1 | 207% | 108% | 98.7% | 101% | 99.3% | 99.9% | 108% | 106% | 98.2% | 88.1% | 101% | 103% |  | 98.2% | 78.2% | 109% |  | 108% |
| COc1ccc(C(=O)COc2ccc(/C=C3\Oc4ccc5ccccc5c4C3=O)cc2)cc1 | 40.2% | 66.8% | 90.6% | 106% | 88.9% | 97.8% | 115% | 97.4% | 55.8% | 45.1% | 101% | 94.6% | 36.3% | 85.9% | 97.9% | 90.9% |  | 96.3% |
| COC(=O)N/N=C/c1coc2ccc(Cl)cc2c1=O | 53.8% | 60.3% | 110% | 95.3% | 97% | 92.3% | 63.4% | 99% |  | 82.5% | 103% | 101% | 88.9% | 95.5% | 101% | 94% |  | 92.8% |
| O=C(c1ccc(N2CCOCC2)cc1[N+](=O)[O-])N1CCOCC1 | 423% | 128% | 73.5% | 102% | 52% | 110% | 110% | 108% | 102% | 104% | -32.2% (active) | 93.1% | 127% | 107% | 108% | 121% |  |  |
| COc1cccc(C2=NN(C(C)=O)C(c3cc(OC)c(OC)c(OC)c3)C2)c1 (centres undefined) | -6.23% (active) | 4.18% (active) | 37.5% | 58.3% | 48.5% | 30.4% | 33.1% | 19% |  | 7.16% (active) | -28.2% (active) | 17.3% | 3.81% (active) | 26.9% | 15.7% | 35.9% |  | 15.4% |
| COc1ccc(-n2cnc3cc(C(=O)N4CCCCC4)ccc32)cc1 | 94.9% | 101% | 100% | 93.1% | 100% | 99.5% | 108% | 107% | 91% |  | 102% | 104% | 103% | 98.3% | 104% | 107% |  | 100% |
| CCOC(=O)c1sc(NC(=O)COc2cccc(/C=C3\CCc4cc(OC)ccc4C3=O)c2)nc1C | -19.4% (active) | 12.6% | 73% | 98% | 73.2% | 99% | 38.2% | 47.7% | 84.8% | -23.3% (active) | 8.01% (active) | 36.4% | 18.9% | 46.5% | 32.3% | 34.7% |  |  |
| COc1ccc(CNC(=O)c2c(C)n([O-])c3ccccc3[n+]2=O)cc1 | 97.4% | 96.3% | 96.5% | 89.9% | 97.7% | 99.3% | 115% | 54.2% | 81.3% | 76.8% | 124% | 108% | 91% | 97.9% |  | 131% |  | 111% |
| COc1cc(/C=N/NC(=O)c2ccc(C(F)(F)F)nc2Nc2cc(Cl)ccc2C)cc(OC)c1OC | 91.8% | 64.7% | 99.8% | 103% | 104% | 106% | 123% |  | 84.7% | 99.6% | 97.7% | 97% | 104% | 99% | 104% | 108% |  | 104% |
| Cc1cc(Cl)ccc1Nc1nc(C(F)(F)F)ccc1C(=O)N/N=C/c1ccc(Cl)cc1 | -37.5% (active) | -12.7% (active) | 11.2% | 6.57% (active) | 0.502% (active) | -15.4% (active) | 1.27% (active) | 4.33% (active) | -0.161% (active) | -7.4% (active) | 37.1% | 9.53% (active) | 2.27% (active) | -38.8% (active) | -13.3% (active) | 6.03% (active) |  |  |

From PubChem BioAssay (NCI)
